Experimental data: PubChem BioAssay
A number with no mark means an inactive call. Unless noted, the rule behind the calls is not given here.

Assay: cell viability in Huh7 cells, primary screen, cytotoxicity control for HCV replication inhibitor project, CellTiter-Glo luminescence, basal, 48 h (AID 1143);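 note: Huh7 hepatoma cells carrying a hepatitis C replication reporter with no stimulus; test concentration not given here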
Conditions: Huh7 HCV replicon, higher = more signal, called active from +8 up or from −8 down
Compound `COc1ccc(CCNC(=O)[C@@H]2c3ccccc3C(=O)N(Cc3ccccc3)[C@H]2c2ccc(CO)cc2)cc1` has a z-score of -2.05.
`O=C(CS)NCCCCCNC(=O)[C@@H]1C[C@@H]2C(=O)N3CCC[C@H]3C(=O)N2[C@@H]1c1ccc(O)cc1` gave a z-score of -0.237.
For `COC(=O)[C@]1(Cc2ccccc2CN=[N+]=[N-])N=C(c2ccc(OCCCO)cc2)O[C@@H]1c1ccccc1`, the z-score was -4.69.
With `COc1ccc([Si](C)(C)[C@@H]2[C@@H](CC(=O)N(CCO)Cc3ccccc3)O[C@]3(C(=O)N(Cc4ccc(N5CCOC5=O)cc4)c4ccccc43)[C@H]2C)cc1` the z-score was -5.01.
Work on `[N-]=[N+]=NCc1ccccc1C[C@]1(C(=O)NCCN2CCOCC2)N=C(c2ccc(OCCCO)cc2)O[C@H]1c1ccccc1` yielded a z-score of -4.59.
Compound `COC(=O)[C@H]1N=C(c2ccc(OCCCO)cc2)O[C@H]1c1ccccc1CN=[N+]=[N-]` has a z-score of -1.45.

Assay: P. aeruginosa biofilm formation inhibitors, primary screen, PAO1 strain, BacTiter-Glo luminescence, LB-PBS (AID 1144)
Conditions: 12 h, higher = more signal
With `CC(C)[Si](C#C[Si](C(C)C)(C(C)C)C(C)C)(O[C@H](C)c1cn(Cc2cccc(Cl)c2)nn1)C(C)C` the z-score was -1.25.
For `CC(C)(C)OC(=O)CC[C@]1(C(=O)N2CCCCC2)N=C(c2ccc(OCCCO)cc2)O[C@H]1c1ccccc1CN=[N+]=[N-]`, the z-score was -0.596.
In the case of `CCOC(=O)C[C@H]1[C@H](OC(=O)Cc2ccc3c(c2)OCO3)[C@@H](NC(=O)c2ccccc2)c2cc(OCCCO)ccc2N1C(=O)c1ccc2ccccc2n1`, the z-score is reported as 0.581.
`CC(C)CCC[C@@H](C)[C@H]1CC[C@@]2(C)C3=C(CC[C@]12C)[C@@]1(C)CC[C@H](OC(=O)c2ccc(N)cc2)C(C)(C)C1CC3` (stereo partly specified) gave a z-score of -0.593.
Work on `C=CCC(OC(C)=O)[C@@H]1[C@@H](N(Cc2cccc3ccccc23)C(=O)c2ccc(C)cc2)c2cc(OCCCO)ccc2N1C(=O)c1ccc2ccccc2c1` (stereo partly specified) yielded a z-score of -0.412.
With `COC(=O)C(CC#Cc1ccc2c(c1)[C@]1(C(=O)N2)[C@H](c2ccccc2OCCO)N2[C@H](c3ccccc3)[C@H](c3ccccc3)OC(=O)[C@H]2[C@@H]1C(=O)Nc1nc2ccccc2s1)C(=O)OC` the z-score was -0.827.
In the case of `C=CCOC(=O)[C@@H]1[C@H]2C(=O)O[C@H](c3ccccc3)[C@H](c3ccccc3)N2[C@H](c2ccc(OCCOC(=O)[C@@H]3C[C@@H]4C(=O)N5CCC[C@H]5C(=O)N4[C@@H]3c3cccc(OCCO)c3)cc2)[C@@]12C(=O)Nc1ccc(I)cc12`, the z-score is reported as -0.49.
Compound `COc1ccc(C(=O)Nc2ccc(CN3C(=O)[C@]4(O[C@H](CCn5cc([C@H](O)c6ccccc6)nn5)[C@@H]([Si](C)(C)c5ccc(OC)cc5)[C@@H]4C)c4ccccc43)cc2)cc1` has a z-score of -0.675.
In the case of `CN(C)C(=O)[C@@]1(CCC(=O)OC(C)(C)C)N=C(c2ccc(OCCCO)cc2)O[C@H]1c1ccccc1N=[N+]=[N-]`, the z-score is reported as -0.0215.
For `COCCOC(=O)N1C(=O)[C@@]2(c3cc(C#CCCO)ccc31)[C@H](C(=O)NC[C@H](O)c1ccccc1)[C@H]1C(=O)O[C@H](c3ccccc3)[C@H](c3ccccc3)N1[C@@H]2c1ccccc1OCCO`, the z-score was 1.59.
With `COc1ccc([Si](C)(C)[C@H]2[C@H](CCO)O[C@@]3(C(=O)N(Cc4cccc(N5CCOC5=O)c4)c4ccccc43)[C@@H]2C)cc1` the z-score was -0.112.
Work on `CN(C)CCCC[C@@H]1NC(=O)[C@H]2C[C@@H](C(=O)NCCCCCCNC(=O)CS)[C@@H](c3ccc(O)cc3)N2C1=O` yielded a z-score of -0.113.
Work on `CC(C)=CCCC(C)=CC(O)C1C=CC2C(=O)N(c3ccccc3)C(=O)C2N1Nc1ccc([N+](=O)[O-])cc1` (stereo unspecified) yielded a z-score of -0.322.
`COC(=O)[C@@]1(Cc2ccc(OC)cc2)[C@H]2c3cc(C(=O)N(C)C)n(Cc4cc(F)c(F)c(F)c4)c3C[C@H]2CN1C(=O)c1ccccc1` gave a z-score of -0.00792.
With `COCCOC(=O)N1C(=O)[C@@]2(c3cc(C#CCC(C(=O)OC)C(=O)OC)ccc31)[C@H](C(=O)N1CCCCCCC1)[C@H]1C(=O)O[C@H](c3ccccc3)[C@H](c3ccccc3)N1[C@@H]2c1ccc(O)cc1` the z-score was -0.754.
Work on `[N-]=[N+]=Nc1ccccc1[C@H]1OC(c2ccc(OCCCO)cc2)=N[C@@]1(Cc1ccccc1)C(=O)NCc1ccccc1` yielded a z-score of -0.638.
With `COC(=O)C(CC#Cc1ccc2c(c1)[C@]1(C(=O)N2)[C@H](c2ccc(O)cc2)N2[C@H](c3ccccc3)[C@H](c3ccccc3)OC(=O)[C@H]2[C@@H]1C(N)=O)C(=O)OC` the z-score was -1.56.
`C=CCNC(=O)[C@H]1[C@@H]2C(=O)O[C@@H](c3ccccc3)[C@@H](c3ccccc3)N2[C@@H](c2ccc(OCCO)cc2)[C@]12C(=O)N(C(=O)OCCOC)c1ccc(C#CC3=CCCCC3)cc12` gave a z-score of 1.09.
For `COC(=O)[C@@]1(Cc2ccccc2)[C@H]2c3cc(C(=O)N(C)C)n(Cc4ccccn4)c3C[C@H]2CN1C(=O)c1ccccc1`, the z-score was -0.0189.
Work on `O=C(Nc1cc(Br)ccc1C(=O)NCc1cccc(O)c1)c1ccccc1` yielded a z-score of -0.26.
In the case of `NCCCCCCNC(=O)[C@H]1C[C@H]2C(=O)N3CCC[C@H]3C(=O)N2[C@H]1c1ccc(O)cc1`, the z-score is reported as 0.131.
`C#CCNS(=O)(=O)N(C)C` gave a z-score of -0.441.
Compound `CCCC=C(CCC)[C@@H](NS(=O)(=O)CC)c1ccccc1` has a z-score of 0.932.
`CN(C)CCCCCCNC(=O)[C@@H]1C[C@@H]2C(=O)NCC(=O)N2[C@@H]1c1ccc(O)cc1` gave a z-score of -0.162.
For `NC(=O)NCC#Cc1ccc2c(c1)[C@]1(C(=O)N2)[C@H](c2ccc(O)cc2)N2[C@H](c3ccccc3)[C@H](c3ccccc3)OC(=O)[C@H]2[C@@H]1C(N)=O`, the z-score was -0.125.
In the case of `COCCCNC(=O)[C@@]1(C)c2ccccc2C(=O)N(c2ccc(C)cn2)[C@H]1c1ccc(CO)cc1`, the z-score is reported as -0.252.
`COCCCNC(=O)[C@]1(Cc2ccccc2)N=C(c2ccc(OCCCO)cc2)O[C@@H]1c1ccccc1N=[N+]=[N-]` gave a z-score of -1.57.
For `CCCC=C(CCC)[C@@H](NC(=O)Cc1ccccc1)c1ccc(C(=O)OC)cc1`, the z-score was 0.354.
Work on `COc1ccc([Si](C)(C)[C@@H]2[C@@H](CCO)O[C@]3(C(=O)N(Cc4ccccc4)c4ccc(N5CCCCC5=O)cc43)[C@H]2C)cc1` yielded a z-score of -0.119.
Compound `COc1ccc(CCNC(=O)[C@@H]2c3ccccc3C(=O)N(Cc3ccccc3)[C@H]2c2ccc(CO)cc2)cc1` has a z-score of -1.57.
In the case of `O=C(CS)NCCCCCNC(=O)[C@@H]1C[C@@H]2C(=O)N3CCC[C@H]3C(=O)N2[C@@H]1c1ccc(O)cc1`, the z-score is reported as -0.78.
For `COC(=O)[C@]1(Cc2ccccc2CN=[N+]=[N-])N=C(c2ccc(OCCCO)cc2)O[C@@H]1c1ccccc1`, the z-score was 0.211.
Work on `COc1ccc([Si](C)(C)[C@@H]2[C@@H](CC(=O)N(CCO)Cc3ccccc3)O[C@]3(C(=O)N(Cc4ccc(N5CCOC5=O)cc4)c4ccccc43)[C@H]2C)cc1` yielded a z-score of 0.0675.
In the case of `[N-]=[N+]=NCc1ccccc1C[C@]1(C(=O)NCCN2CCOCC2)N=C(c2ccc(OCCCO)cc2)O[C@H]1c1ccccc1`, the z-score is reported as -1.63.
`COC(=O)[C@H]1N=C(c2ccc(OCCCO)cc2)O[C@H]1c1ccccc1CN=[N+]=[N-]` showed a z-score of 0.446.
